In paper PMC9838217, “Structure of SALL4 zinc finger domain reveals link between AT-rich DNA binding and Okihiro syndrome” one finds binding signal data, which are given here for six sequences.

Numbering of substitutions follows the chain as printed.

Test [1] has as its target T1, SALL4 ZFC4 R900W (HT-SELEX) (Mus musculus, UniProt Q8BX22 870-940, R900W).
T1 sequence: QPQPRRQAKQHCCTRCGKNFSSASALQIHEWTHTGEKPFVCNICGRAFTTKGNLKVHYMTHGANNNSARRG
In words: HT-SELEX; high values mean tight binding. The following applies: protein: recombinant; vector His6-GST; dsDNA, one strand shown. The gist of the method:
(§1)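 DNA from a random library (1.5 µg in the first cycle, 200 ng afterwards) was incubated with purified recombinant mouse SALL4 zinc finger cluster 4, residues 870–940 (1 µg), for 10 min at room temperature in 100 µl buffer: 10 mM Tris–HCl pH 7.5, 50 mM NaCl, poly(dI-dC), DTT. Bound complexes were pulled down on Ni2+ beads, washed and PCR-amplified, and the selection was repeated for up to 6 cycles in triplicate. MiSeq reads were scanned for 6-mers, and binding signal is each canonical k-mer's read fraction as fold change over the initial random library.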

The target of test [2] is T2, SALL4 ZFC4 G921D (HT-SELEX) (Mus musculus, UniProt Q8BX22 870-940, G921D).
T2 sequence: T1 sequence with W31R, G52D
In words: HT-SELEX; high values mean tight binding. The settings on record: protein: recombinant; vector His6-GST; dsDNA, one strand shown. The gist of the method: as §1

CACGGG: the binding signal in test [1] came to 0.253 ± 0.0129 fold-change vs cycle 0; in test [2], 0.366 ± 0.0584 fold-change vs cycle 0.
Taken in the same sequence, the figures for CCGACC were 0.172 ± 0.00253 fold-change vs cycle 0 and 0.309 ± 0.075 fold-change vs cycle 0.
Taken in the same sequence, the figures for CAAGCC were 0.349 ± 0.0256 fold-change vs cycle 0 and 0.491 ± 0.0577 fold-change vs cycle 0.
Taken in the same sequence, the figures for GGGCGA were 0.127 ± 0.00943 fold-change vs cycle 0 and 0.251 ± 0.0728 fold-change vs cycle 0.
For CCAGCA, the binding signal in test [1] was determined as 0.359 ± 0.0242 fold-change vs cycle 0; in test [2] it was 0.477 ± 0.0744 fold-change vs cycle 0.
Taken in the same sequence, the figures for AGGCCT were 0.384 ± 0.0275 fold-change vs cycle 0 and 0.516 ± 0.0785 fold-change vs cycle 0.
